An excerpt weighted towards active compounds, which were near 2.8% of everything screened.
Pol eta inh: qHTS for Inhibitors of Polymerase Eta | 390,000 compounds, 1.2% hits | recombinant Pol eta, fluorescent DNA replication assay | Potency, µM (series often up to 114 µM), without a hit: at the highest dose activity change, negative = inhibition, hits mostly inhibitors | DNA polymerase eta (Homo sapiens), Q9Y253; also: potency is read from the fitted curve at half-maximal effect; % is scaled to controls: 0 for no effect and ±100 for the full control effect
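Pol eta (10 nM) was preincubated with compounds for 15 min at room temperature, after which fluorescent replication substrate (50 nM final) was added to start the reaction. Fluorescence was read kinetically at 0 and 10 min.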
Pol kappa inh: qHTS for Inhibitors of Polymerase Kappa; DNA polymerase kappa (Homo sapiens), Q9UBT6; 400,000 compounds, 0.53% hits; purified Pol kappa, fluorescent DNA synthesis assay, 10 min; Potency, µM (series often up to 107 µM), for the others: at the highest dose activity, negative = inhibition, actives largely listed as inhibitors; also: potency is read from the fitted curve at half-maximal effect; % is scaled to controls: 0 for no effect and ±100 for the full control effect
Target sequence (Q9UBT6 whole entry, looked up): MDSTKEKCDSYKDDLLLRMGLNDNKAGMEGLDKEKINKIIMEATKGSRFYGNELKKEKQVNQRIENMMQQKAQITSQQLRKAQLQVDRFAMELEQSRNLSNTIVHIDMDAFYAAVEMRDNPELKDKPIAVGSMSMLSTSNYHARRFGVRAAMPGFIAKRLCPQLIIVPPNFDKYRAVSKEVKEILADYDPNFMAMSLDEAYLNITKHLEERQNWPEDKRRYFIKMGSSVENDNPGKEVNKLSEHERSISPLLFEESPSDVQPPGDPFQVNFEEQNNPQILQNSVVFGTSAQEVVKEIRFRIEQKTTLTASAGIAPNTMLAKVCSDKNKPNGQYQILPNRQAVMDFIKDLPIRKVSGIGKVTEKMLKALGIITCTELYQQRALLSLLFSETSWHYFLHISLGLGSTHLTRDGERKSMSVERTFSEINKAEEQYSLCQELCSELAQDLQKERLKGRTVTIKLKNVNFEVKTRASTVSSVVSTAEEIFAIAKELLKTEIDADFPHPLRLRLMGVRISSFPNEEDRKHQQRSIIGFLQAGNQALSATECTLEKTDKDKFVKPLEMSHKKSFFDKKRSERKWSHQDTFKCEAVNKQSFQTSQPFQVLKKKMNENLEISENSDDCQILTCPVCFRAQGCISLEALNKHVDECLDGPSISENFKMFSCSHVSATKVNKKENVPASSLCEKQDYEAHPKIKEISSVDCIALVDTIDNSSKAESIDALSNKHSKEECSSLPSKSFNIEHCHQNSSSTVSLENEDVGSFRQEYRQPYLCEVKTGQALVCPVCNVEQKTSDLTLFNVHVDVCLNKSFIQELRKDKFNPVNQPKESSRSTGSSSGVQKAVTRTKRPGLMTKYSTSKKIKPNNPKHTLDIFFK
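Activity was followed as the change in fluorescence between reads at 0 and 10 min after starting the reaction with 50 nM substrate. Beforehand, 10 nM polymerase had been preincubated with compound for 15 min at room temperature.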
WRN inhibitor: qHTS for Inhibitors of WRN Helicase. 360,000 compounds, 0.46% hits. WRN helicase unwinding, fluorescent forked duplex, kinetic. Potency, µM (titrated, usually from 114 µM), without a hit: top-dose activity change, negative = inhibition, actives largely listed as inhibitors; also: potency is read from the fitted curve at half-maximal effect; % is scaled to controls: 0 for no effect and ±100 for the full control effect; nearly all actives have a fitted effect of over 55% in size
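Screening of the MLSMR collection measured strand separation of a quenched forked DNA duplex (100 nM) by 20 nM WRN with 2 mM ATP, all final. Compounds were preincubated with enzyme 15 min at room temperature.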
Pol iota inh: qHTS for Inhibitors of Polymerase Iota | DNA polymerase iota (Homo sapiens), Q9UNA4 | Pol iota fluorescent replication assay, 10 min | Potency, µM (highest dose often 115 µM), for inactives: at the top dose activity, negative = inhibition, actives largely listed as inhibitors | 390,000 compounds, 1% hits | AID 588590, 2011; also: potency is read from the fitted curve at half-maximal effect
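Pol iota at 10 nM preincubated 15 min with compounds at room temperature; reaction started with fluorescent substrate, 50 nM final. Fluorescence read kinetically at 0 and 10 min; buffer-only wells as negative control.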
PI5P4K alpha inh: qHTS for Inhibitors of phosphatidylinositol 5-phosphate 4-kinase (PI5P4K) | PI5P4Kalpha enzyme, ADP-Glo luminescence, 60 min; hits give low values | max response, % | 330,000 compounds, 1.2% hits | AID 652105, 2013; active = max response of -50% or lower; inconclusive = between -30% and -50%; inactive = -30% or higher; also: value at the top dose of about 77 µM; % is scaled to controls: 0 for no effect and ±100 for the full control effect
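Enzyme plus substrate dispensed, test compounds pinned in, then ATP (5 microM final) added. After 60 min at RT, ADP-Glo reagent 1 for 45 min and reagent 2 for 30 min preceded luminescence imaging.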
Pol beta inh: qHTS Assay for Inhibitors of DNA Polymerase Beta | P06746 | Pol beta primer extension/strand displacement, fluorescence kinetic | Potency, µM (series often up to 114 µM), without a hit: at the highest dose activity change, negative = inhibition, usual class: inhibitors | 340,000 compounds, 1.3% hits | AID 485314, 2010; also: potency is read from the fitted curve at half-maximal effect; % is scaled to controls: 0 for no effect and ±100 for the full control effect
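Human Pol beta at 10 nM; strand-displacement substrate 50 nM final. Compound exposure 15 min at room temperature before start, reaction 10 min at room temperature.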
Starred values were filed as active, the others as inactive; ? = inconclusive; . = not tested or not shown; [ ] = remark or other dose. Unless noted, calls follow the shape of the dose curve; as a rule, active = well fitted curve in the direction sought with a large enough effect; inconclusive = small, poorly fitted or top-dose-only effect, or another doubt; inactive = no such curve, though single readings can be large; an effect the other way counts as inactive or inconclusive.

SMILES	Pol eta inh	Pol kappa inh	WRN inhibitor	Pol iota inh	PI5P4K alpha inh	Pol beta inh
CCOc1cc(/C=C2\SC(=S)N(Nc3ccccc3)C2=O)ccc1O	?	?	17.8µM*	?	-15.9	12.6µM*
COc1ccc([C@H]2C[C@H](O)[C@@H](n3cc(C4CC4)nn3)CN2C(=O)C2CCCCC2)cc1	-19.6%	.	3.3%	.	0.2	.
COc1cccc(N2CCN(C(=O)CCS(=O)(=O)c3ccc4c(c3)oc(=O)n4C)CC2)c1	?	?	-13.6%	70.8µM*	-11.9	?
Cc1ccc(-c2cn(-c3cccc(Cl)c3)c(S(=O)(=O)CC(=O)Nc3cccc(C)c3)n2)cc1	-2.1%	-5.4%	.	70.8µM*	.	12.5%
Cc1cc(C)cc(N(CC(=O)N2CCn3c2nc2ccccc23)S(=O)(=O)c2c(C)noc2C)c1	-25.9%	3.8%	-2.7%	8.0%	-1.6	34.3%
Cc1ccccc1NC(=O)CSc1nnc(-c2ccco2)n1N	-13.4%	3.6%	-11.8%	43.3%	-6.3	.
COC(=O)[C@]12CCCCC=C1N(Cc1ccc(Cl)cc1Cl)C(=O)[C@H](CC(=O)N1CCN(C(=O)c3ccco3)CC1)C2	.	.	-2.6%	.	3.4	.
CC(C)c1ccc(/C=C/c2[nH]c(=O)[nH]c(=O)c2[N+](=O)[O-])cc1	?	-7.3%	1.5%	?	-57.5*	1.6%
CCc1ccc2c(c1)cc(CN(C(=S)Nc1cccc(C)c1)C1CC1)c1nnnn12	1.6%	-13.6%	-2.1%[57.1 µM]	100µM*	.	2.4%
COC(=O)[C@@]1(Cc2ccc(OC)cc2)[C@H]2c3cc(C(=O)N(C)C)n(CCc4ccc(OC)c(Br)c4)c3C[C@H]2CN1C(=O)c1ccccc1	.	.	.	.	.	-9.0%
O=C(Nc1ccccc1Cc1ccccc1)c1ccccc1NS(=O)(=O)c1ccc(Cl)s1	79.4µM*	-13.0%	-19.9%	-14.2%	-2.5	?
CCN(CC)S(=O)(=O)c1ccc(NC(=O)C2CCCN(C(=O)c3ccc(Cl)cc3)C2)cc1 (stereo unspecified)	-15.6%	-17.5%	-23.2%[57.1 µM]	14.1%	2.3	?
COc1cccc(-c2noc(COc3ccc(C(C)(C)C)cc3)n2)c1	-20.5%	7.0%	.	25.6%	.	6.6%
O=C(COC(=O)Cc1ccc(F)cc1)NCc1ccco1	?	?	3.8%[11.6 µM]	?	-2.1	22.4µM*
CCOC(=O)c1nn(-c2ccccc2)c(=O)c2c(N)scc12	?	-1.2%	?	?	-60.5*	-7.7%
CCc1ccc2c(O)c3c(cc2c1C(=O)OC)C(=O)c1c(O)ccc(O)c1C3=O	.	7.94µM*	.	.	.	.
Cc1nnc(SCC(=O)Nc2sc3c(c2C(N)=O)CCCC3)[nH]c1=O	2.5%	-24.4%	-16.4%	-5.9%	?	?
CC(=O)c1cc(C)c(OCc2cn(CC(=O)c3ccc(O)cc3)nn2)c(C)c1	-11.4%	-15.4%	2.7%	7.94µM*	-5.4	.
CCc1ccc(NC(=O)CS(=O)CC(=O)Nc2ccc(-n3cnnn3)c(C)c2)cc1 (stereo unspecified)	-2.3%	-13.1%	-22.6%	13.9%	-0.4	25.1µM*
COc1ccc(OC)c(Nc2nc(NCCCN(C)C)nc(N)c2[N+](=O)[O-])c1	50.1µM*	?	35.5µM*	31.6µM*	-6.9	35.5µM*
COC(=O)N/N=C/c1cc(OC)c(O)c([N+](=O)[O-])c1	?	-31.9%	?	?	-21.9	14.6%
O=C(/C=C/c1c(Cl)cccc1Cl)N1CCOCC1	-3.5%	-12.5%	1.1%	19.4%	-1.7	28.2%
O=C(Nc1nc(-c2ccncc2)cs1)c1ccco1	?	-12.7%	-12.6%[57.1 µM]	?	-14.0	39.8µM*
CC12OC1C1(O)CCCC1=CC2=O (stereo unspecified)	.	.	.	.	.	21.2%
COc1cc(-c2nc3ccccn3c2/N=C/c2cc(OC)c(O)cc2Cl)ccc1O	?	?	-20.9%	?	?	25.1µM*
SMILES	Pol eta inh	Pol kappa inh	WRN inhibitor	Pol iota inh	PI5P4K alpha inh	Pol beta inh
CS(=O)(=O)C1=NSC2=NC(=O)/C(=C\c3ccc(OC(=O)c4ccco4)c(Br)c3)C(=N)N21	50.1µM*	-28.6%	?	?	-72.9*	?
NC1=NC(=O)/C(=C/c2cccc(F)c2)S1	-0.1%	-21.7%	8.6%	3.8%	-3.9	2.1%
COCCN(Cc1cc2cc(C)ccc2n2nnnc12)C(=S)Nc1cccc(C)c1	-6.6%	-17.8%	3.5%	-14.0%	-2.1	5.7%
Cc1cc(C)c2nc(-c3ccccn3)cc(C(=O)Nc3ccc(S(=O)(=O)Nc4cc(C)on4)cc3)c2c1	28.2µM*	?	56.2µM*	?	.	50.1µM*
CCOc1ccc(-n2c(SC(C)C(=O)OC)nc3c([nH]c4ccccc43)c2=O)cc1 (stereo unspecified)	-9.1%	-4.7%[60.1 µM]	.	-9.2%	.	5.3%
COc1ccc(NC(=O)CC23CC4CC(CC(Br)(C4)C2)C3)c(OC)c1	-18.9%	-8.7%	3.7%	60.7%	7.1	-12.1%
Cc1nnc(NC(=O)c2sc3ccccc3c2Cl)s1	5.6%	-15.9%	-14.8%	2.0%	-15.1	3.4%
C=CCNc1nc(Cl)nc(Nc2ccc(OCC)cc2)n1	-10.4%	-7.7%	-0.4%	4.0%	8.0	-3.1%
Cc1ccc(S(=O)(=O)NC(=O)C2(C)CCN2C(=O)CC2CCCC2)nc1 (stereo unspecified)	.	.	-1.0%	.	-2.6	.
COc1cc(C=c2c3ccccc3n3c2cc(-c2ccccc2)[n+]3C)cc(OC)c1OC	-12.1%	-6.0%	-1.0%[11.6 µM]	?	-17.5	.
O=C(NC1CCCCC1)C(c1ccncc1)N(Cc1ccc2c(c1)OCO2)C(=O)C(F)(F)F (stereo unspecified)	8.6%	79.4µM*	-7.7%[57.1 µM]	35.5µM*	8.3	6.5%
Cc1cccc(NC(=O)C(Cc2ccccc2)NS(=O)(=O)c2ccc3c(c2)c(=O)n(C)c(=O)n3C)c1 (stereo unspecified)	-3.5%	0.0%	.	-12.8%	.	11.6%
Cn1ncc(C#N)c1/N=C/N1CCCC1	-5.9%	7.3%	0.8%	-3.8%	0.1	89.1µM*
O=C(COC(=O)c1cc(-c2cccc3ccccc23)nc2ccccc12)NC1CCS(=O)(=O)C1 (stereo unspecified)	-24.6%	-11.1%	79.4µM*	?	15.6	50.1µM*
Cc1nn(CC(=O)N(C)Cc2ccc(F)cc2)c(C)c1[N+](=O)[O-]	-7.2%	0.3%	4.1%	11.0%	-3.8	0.178µM*
CC1CCN(C(=O)COC(=O)/C=C/c2ccc(Br)o2)CC1	-12.4%	?	-7.5%[11.6 µM]	17.8µM*	-7.9	.
O=P(O)(O)CP(=O)(O)O	.	0.7%[19.4 µM]	.	.	.	3.5%
CC1=NN(c2ccc(C(=O)OC(C)C)cc2)C(=O)/C1=C\C=C\c1ccco1	?	-2.7%	-4.0%	-1.5%	-13.5	50.1µM*

Screens as filed in PubChem.
